According to PubChem BioAssay AID434962 (The Scripps Research Institute Molecular Screening Center, 2010):
In all, about 320,000 compounds went through this assay and about 1,300 (0.41%) were called active. This is one part of a sample in which actives are shown more often than they occur.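 Rule for the calls: active = percent inhibition above the average of all tested compounds plus 3 SD, set per screening campaign (cut at about 16% in these data); inactive = the rest.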

Biological target: Insulin-degrading enzyme (Homo sapiens) (UniProt P14735)
Experiment: human IDE inhibitors in live cells, primary screen, fluorescence polarization, HEK cells, FAbetaB substrate (AID 434962);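 note: IDE supplied by intact live HEK cells; FP after avidin binding of uncleaved biotin substrate so inhibition keeps polarization high; 0% = DMSO wells and 100% = 60 µM reference IDE inhibitor Ii1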
Conditions: FAbetaB cleavage, at 5.59 µM, hits give high values

Sequence of Insulin-degrading enzyme (Homo sapiens) (P14735 whole entry, looked up): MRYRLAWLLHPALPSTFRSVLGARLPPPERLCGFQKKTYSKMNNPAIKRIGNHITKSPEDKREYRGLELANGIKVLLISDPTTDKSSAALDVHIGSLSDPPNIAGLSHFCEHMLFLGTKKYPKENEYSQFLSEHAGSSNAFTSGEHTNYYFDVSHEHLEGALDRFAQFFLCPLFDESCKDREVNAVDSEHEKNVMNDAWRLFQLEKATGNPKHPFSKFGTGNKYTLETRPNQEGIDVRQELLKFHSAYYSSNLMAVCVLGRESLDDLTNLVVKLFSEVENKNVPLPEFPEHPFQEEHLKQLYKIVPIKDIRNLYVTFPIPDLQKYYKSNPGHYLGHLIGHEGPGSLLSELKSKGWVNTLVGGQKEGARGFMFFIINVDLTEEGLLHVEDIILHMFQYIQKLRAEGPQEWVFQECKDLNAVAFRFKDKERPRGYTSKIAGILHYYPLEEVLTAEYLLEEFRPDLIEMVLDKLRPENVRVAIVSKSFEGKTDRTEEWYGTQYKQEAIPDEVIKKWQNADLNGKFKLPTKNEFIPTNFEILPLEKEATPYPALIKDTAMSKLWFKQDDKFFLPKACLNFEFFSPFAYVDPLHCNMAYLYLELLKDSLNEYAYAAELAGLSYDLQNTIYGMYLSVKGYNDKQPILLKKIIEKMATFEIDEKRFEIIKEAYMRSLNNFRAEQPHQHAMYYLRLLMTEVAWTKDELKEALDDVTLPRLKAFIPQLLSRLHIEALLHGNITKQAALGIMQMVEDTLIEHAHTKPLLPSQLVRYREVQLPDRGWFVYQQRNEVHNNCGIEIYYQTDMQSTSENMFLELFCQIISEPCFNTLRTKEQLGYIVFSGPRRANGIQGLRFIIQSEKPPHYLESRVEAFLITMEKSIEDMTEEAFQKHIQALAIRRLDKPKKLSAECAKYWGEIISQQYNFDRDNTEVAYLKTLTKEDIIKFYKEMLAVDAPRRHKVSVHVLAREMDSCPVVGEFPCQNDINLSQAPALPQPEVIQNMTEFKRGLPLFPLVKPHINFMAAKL

inhibition, active:
O=C(/C=C(O)/C=C/c1ccc(O)cc1)/C=C/c1ccc(O)cc1 138%
Cc1cc2nc3c(=O)n(Cc4ccccc4)c(=O)[nH]c3nc2cc1N 20.4%
O=C(Nc1ccc(Sc2ccc(Br)cc2)cc1)c1ccco1 17.8%
CC(=O)c1cc(NC(=O)c2ccccc2)c(=O)oc1/C=C/N(C)C 16.3%
CN(c1ccccc1)c1ccc(/C=c2\s/c(=C(/C#N)C(=O)C(C)(C)C)n(Cc3ccco3)c2=O)cc1 31%
CCN(CC)c1ccc2cc(C(N)=O)/c(=N\NC(=O)c3ccncc3)oc2c1 64.9%
CC(=O)N(C1=C(Cl)C(=O)c2ccccc2C1=O)c1ccc(C(=O)O)cc1 98.9%
O=C(N/N=C/c1ccc(OC(=O)c2ccccc2Cl)cc1)c1ccc(O)cc1 17.1%
CC(C)OCCCNc1ncnc2c1[nH]c1ccc(F)cc12 27.3%
O=C(c1cccnc1)N(c1cc2sc(=O)oc2c2ccccc12)S(=O)(=O)c1ccccc1 20.4%
COc1ccc(C2C=C(c3ccc(Br)cc3)Nc3nc(NS(C)(=O)=O)nn32)cc1 (stereo not drawn) 76.7%
Cc1ccnc(-n2sc3ccccc3c2=O)n1 57.8%
Cc1ccc2c(c1)c1ncnc(N3CCc4ccccc4C3)c1n2C 39.7%
N#CC1=C(N)Oc2c(sc3ccccc23)C1c1ccco1 (stereo not drawn) 37.7%
COc1cc(/C=C(\C#N)c2nc3ccccc3[nH]2)ccc1O 121%
O=[N+]([O-])c1c(NCCO)cc(Sc2nc3ccccc3s2)c2nonc12 21.8%
COc1ccc(Br)cc1C(=O)NC(=S)Nc1cc(-c2nc3ccccc3[nH]2)ccc1C 24.5%
CN1/C(=c2/s/c(=C3/C(=O)N(c4ccccc4)NC3=Nc3ccccc3)n(C)c2=O)C(C)(C)c2ccccc21 27%
Cc1c(C(=O)Nc2cccc(-c3nnc4n3CCCCC4)c2)oc2ccccc12 17.2%

inhibition, inactive:
Cn1cncc1C#Cc1c(-c2ccsc2)sc2ccccc12 2.04%
CCCN(CCC)S(=O)(=O)c1ccc(C(=O)N2CC3CCC(CC3)C2)cc1 -1.85%
COc1ccc(OCCCn2cccc2/C=C2/C(=N)N3OC(C)=CC3=NC2=O)cc1 1.48%
Cc1cc(=O)oc2c1ccc1ccccc12 7.29%
CNC(=O)/C(C#N)=C/c1c(F)cccc1Cl -1.39%
O=C(/C=C/c1ccccc1)Oc1coc(CSc2ncccn2)cc1=O 4.39%
CCC(C)(C)NC(=O)CN(C(=O)CCC(=O)Nc1nccs1)c1ccc2c(c1)OCO2 -1.66%
CC(C)OCCCNC(=S)N1CCC(C(=O)c2ccc3c(c2)OCCO3)CC1 7.22%
O=C1N/C(=C/c2cccs2)C(=O)N1Cc1ccc(F)cc1 -2.86%
CN1CCC(=NNC(=O)c2ccc(N(Cc3ccc(Cl)cc3)S(C)(=O)=O)cc2)CC1 8.43%
CCOC(=O)CNc1nc(Cl)nc(Nc2ccc(OC)cc2OC)n1 -1.6%
CNC(=O)c1ccsc1NC(=O)c1ccc(S(=O)(=O)N2CCOCC2)cc1 6.05%
COc1ccc2c(-c3ccccc3)cc(SCC(=O)N(C)C3CCS(=O)(=O)C3)nc2c1 (stereo not drawn) -3.71%
CCN1CCCC1Cn1cnc2c([nH]c3cc(OC)ccc32)c1=O (stereo not drawn) 6.02%
O=S1(=O)CC(NCc2ccccc2)C(Nc2ccc(Cl)cc2)C1 (stereo not drawn) 0.58%
CN(C)c1ccc(C=C2C(=O)OC3(CCCC3)OC2=O)cc1 0.68%
COC(=O)c1cc(C(=O)OCC(=O)Nc2cc(C)on2)cc([N+](=O)[O-])c1 0.35%
CNC[C@H]1Oc2c(NC(=O)C3CCCCC3)cccc2C(=O)N([C@H](C)CO)C[C@@H]1C 8.42%
CCOC(=O)/C(C#N)=C/c1ccc(N2CCN(Cc3ccccc3)CC2)cc1 3.39%
FC(F)(F)c1ccc2c3n(nc2c1)CCN=C3c1ccc(Cl)cc1 1.01%
CCc1ccc(N(CC(=O)NCc2cccnc2)S(=O)(=O)c2ccccc2)cc1 8.22%
N#C/C(=C(/O)COc1cccc2ccccc12)c1nc2ccccc2[nH]1 -1.21%
CCCCc1ccc(NC(=O)NCc2cccnc2)cc1 4.26%
Cc1cccc2sc(N(CCCN(C)C)C(=O)CCS(=O)(=O)c3ccccc3)nc12 1.58%
O=C(Cn1nnc2ccccc2c1=O)Nc1cc(C(F)(F)F)ccc1N1CCOCC1 6.97%
Cc1ccccc1NC(=O)C(C)c1ccc(-c2ccccc2)c(F)c1 (stereo not drawn) 4.53%
O=C(CN1C(=O)NC2(CCCCC2)C1=O)NCCc1c[nH]c2ccccc12 1.64%
Cc1c(C)c2ccc(OCC(=O)N3CCC(C(=O)O)CC3)c(C)c2oc1=O 9.3%
Cc1c(C(=O)Nc2cccc(S(=O)(=O)N3CCOCC3)c2)oc2ccccc12 -1.96%
N#CC1=C(N)Oc2c(ccc3cccnc23)C1c1ccncc1 (stereo not drawn) 0.4%
O=C(O)c1ccccc1CSc1nc2ccccc2s1 -2.6%
COc1cc(/C=C2\C(=N)N3N=C(CC(=O)N4CCOCC4)SC3=NC2=O)cc(OC)c1OC -4.67%
CCOC(=O)C(CC)/C(C)=N\NC(=O)c1cccc(C)c1 (stereo not drawn) -1%
CCc1ccc(CNC(=O)C2CC(=O)N(CCc3ccc(C)cc3)C2)cc1 (stereo not drawn) -4.43%
Cc1cc(OCC(=O)N2CCN(c3ncccn3)CC2)ccc1Cl -0.8%
COc1ccc(N2C(=O)/C(=C\c3ccco3)N=C2SCC(N)=O)cc1Cl 6.2%
CCOc1ccc(C2=CC(c3ccccc3)n3ncnc3N2)cc1 (stereo not drawn) 7.53%
CC(=O)Nc1ccc(/C=C/C(=O)c2ccccc2)cc1 1.53%
Cc1[nH]c2ccccc2c1/C=C(/C#N)C(=O)NC(C)C -1.7%
COc1cc(NS(=O)(=O)c2ccc(NC(=S)NC(=O)c3ccc(Br)cc3)cc2)ncn1 -2.01%
COCCNC(=O)/C(C#N)=C/c1cccc(OCc2ccccc2)c1 3.27%
O=C(NCCC1CCCCN1S(=O)(=O)c1ccccc1)C(=O)NCC1CCCO1 (stereo not drawn) 3.94%
O=C(COc1ccc(/C=N/NC(=O)c2ccc(O)cc2)cc1)Nc1ccc([N+](=O)[O-])cc1 0.35%
COCCCNC(=O)/C=C/c1ccc(OCc2c(F)cccc2Cl)cc1 11.8%
CCOC(=O)c1csc(NC(=O)c2ccc(S(=O)(=O)N3CCCC3)cc2)n1 0.72%
Cc1cc(N2C(=O)C(O)=C(C(=O)c3ccc(C)o3)C2c2ccc(OCc3ccccc3)cc2)no1 (stereo not drawn) -9.32%
COc1ccccc1N(CC(=O)Nc1ccc(C(F)(F)F)cc1)S(C)(=O)=O -2.79%
Cn1ncc2c(N3CCCCC3)nc(NCCCO)nc21 4.87%
Cc1nn(C)cc1C(=O)Nc1ccccc1Br 2.37%
CC(=O)Nc1ccc(S(=O)(=O)N2CCN(CCCOc3cc(C)ccc3C)CC2)cc1 -1.56%
Cc1cc([N+](=O)[O-])c(N2CCC[C@@H]2C(=O)O)c([N+](=O)[O-])c1 3.34%
CC1C(=O)Nc2ccc(S(=O)(=O)N3CCN(c4ccccc4F)CC3)cc2NC1=O (stereo not drawn) 1.3%
COc1ccc2nc3n(c(=O)c2c1)-c1ccc(Cl)cc1C(=O)NC3Cc1ccccc1 (stereo not drawn) 4.46%
CCCNC(=O)N1CCN(C(=O)NCCC)CC1 4.47%
COc1ccc(CNC(=O)/C(C#N)=C/c2cccc(OC)c2OC)cc1 2.96%
Cc1nnc2n1N=C(c1ccc3c(c1)NC(=O)CO3)CS2 4.61%
O=C(Nc1ccnn1C1CCN(C/C=C/c2ccc(F)cc2)CC1)C1CCCC1 -2.53%
CCOC(=O)c1c(C)n(C)c2ccc(OC)c(NS(=O)(=O)CC)c12 -2.79%
COc1ccc(N2CCN(Cc3ccc(Br)s3)CC2)cc1 -4.53%
O=C(NNS(=O)(=O)c1c(F)cc(F)c(Cl)c1F)C12CC3CC(CC(C3)C1)C2 -2.1%
CCCc1cc(=O)oc2c(C)c(OCC(=O)N3CCC(C(=O)O)CC3)ccc12 0.15%
Cc1cc2[nH]ncc2cc1NC(=S)NC(=O)c1ccccc1 -2.99%
Cc1cccc(OCC(O)CN2CCN(CCN3C(=O)c4cccc5cccc(c45)C3=O)CC2)c1C (stereo not drawn) -8.18%
CCCCn1c(SCc2ncc(-c3ccccc3)o2)nc2cc(S(N)(=O)=O)ccc21 2.94%
COc1ccc(Br)cc1C(=O)Nc1cccc(C)c1C 2.56%
COc1cccc(/C=C/C(=O)OCC(=O)N2CCCc3ccccc32)c1 0.1%
CCOC(=O)c1cc(NC(=O)c2ccc(Cl)cc2)c(=O)oc1-c1ccccc1 1.63%
O=C1NC(c2ccccc2)=NC1(Nc1ccccn1)C(F)(F)F (stereo not drawn) -2.81%
COc1ccccc1-c1n[nH]c2c1[C@H](C)CC[C@H]2C(C)C 0.94%
Cc1cc(Cl)ccc1OCCCC(=O)Nc1cccc(-n2cnnn2)c1 6.2%
CC1(C)Cc2cccc(OCC(=O)NCc3ccccc3)c2O1 0.56%
CC(C)C(=O)Nc1c(O)c2ccccc2[nH]c1=O -1.36%
O=C(Nc1sc2c(c1C(=O)O)CCC2)c1ccccc1F -2.01%
CC(C)(C)C(=O)Nc1ccc(C(=O)N/N=C/c2ccccc2OC(=O)c2ccc(Cl)cc2Cl)cc1 -0.07%
O=C(/C=C/c1ccc2c(c1)OCCO2)c1ccc(O)cc1 -0.89%
Cc1ccc(Br)c(NS(=O)(=O)c2cccc(C(=O)N3CCNC(=O)C3)c2)c1 -0.69%
COc1ccccc1C(=O)OCC(=O)Nc1cccc(S(=O)(=O)NC2=NCCCCC2)c1 0.13%
Cc1noc(C)c1S(=O)(=O)N(C)Cc1ccccc1 1.11%
C=CCN1C(=O)C2(OCCCO2)c2cccc(Cl)c21 1.02%
